{
  "source": "PubChem BioAssay (EPA / NIEHS)",
  "key": {"[1]": {"tested_on": "IYD (gene 389434)", "assay": "CCTE_GLTED_hIYD: CCTE's human Iodotyrosine Deiodinase (xIYD) Inhibition Assay, Great Lakes Toxicology and Ecology Division (GLTED) Lab (AID 2284317; active means hit-call score of the fitted dose curve at least 0.9, where 1 is the maximum;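 further: cell-free human IYD enzyme made in baculovirus insect cells; iodide freed from monoiodotyrosine measured by cerium arsenite color change at 420 nm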)", "in_short": "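Iodide liberated from monoiodotyrosine by baculovirus-expressed human IYD over 3 h was determined colorimetrically (Sandell-Kolthoff, 420 nm) after Dowex separation; inhibition is loss of signal versus DMSO.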"}, "[2]": {"tested_on": "SERPINA7 (gene 6906)", "assay": "CCTE_GLTED_hTBG: CCTE's human Thyroxine-binding Globulin (TBG) Inhibition Assay, Great Lakes Toxicology and Ecology Division (GLTED) Lab (AID 2284343; active means hit-call score of the fitted dose curve at least 0.9, where 1 is the maximum;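 further: active chemicals lower fluorescence versus DMSO baseline by displacing probe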)", "in_short": "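Steps: combine TBG with chemical; incubate 2 hours so that disruptors release ANSA; record fluorescence (380 ex, 475 em). Loss of signal was fitted against DMSO controls.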"}, "[3]": {"assay": "IUF_NPC2-5_cell_number_120hr: Cell Number Assessment at 120 hours in the Leibniz Research Institute for Environmental Medicine (IUF) Neural Progenitor Cell Migration and Differentiation Assay (NPC2-5) (AID 2284308)", "in_short": "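Hoechst-stained nuclei within the migration area were counted by automated high content imaging after 120 h. Single hNPC spheres differentiated on poly-D-lysine/laminin in DMEM/F12 (3:1) with 1% N2, compound present throughout, DMSO ≤0.1%.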"}, "[4]": {"assay": "IUF_NPC2-5_viability_120hr: Viability Assessment at 120 hours in the Leibniz Research Institute for Environmental Medicine (IUF) Neural Progenitor Cell Migration and Differentiation Assay (NPC2-5) (AID 2284312)", "in_short": "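Human fetal neural progenitor spheres (0.3 mm) plated on poly-D-lysine/laminin in N2 differentiation medium, exposed 120 h with half-medium refresh at day 3. Viability by alamar blue resazurin fluorescence; 7 concentrations, DMSO max 0.1%.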"}, "[5]": {"assay": "TAMU_PeakParms_SingleDonor1434_Asystole: Texas A&M University (TAMU) 1.5-hr Human Induced Pluripotent Stem Cell (iPSC)-derived Cardiomyocytes Calcium (Ca+2) Flux Assay for Cardiotoxicity: Asystole (quiescence of beating) (AID 2284328; active means hit-call score of the fitted dose curve at least 0.9, where 1 is the maximum)", "in_short": "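Donor 1434 iPSC-cardiomyocytes exposed 90 min at 37C, 5% CO2, to 0.2, 1, 10 and 100 uM in 0.5% DMSO. Ca2+ dye fluorescence gave average peak frequency; POD is EC95, a 95% beat-rate drop versus controls.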"}, "[6]": {"assay": "IUF_NPC1_cytotoxicity_72hr: Cytotoxicity Assessment at 72 hours in the Leibniz Research Institute for Environmental Medicine (IUF) Neural Progenitor Cell Proliferation Assay (NPC1) (AID 2284332; active means hit-call score of the fitted dose curve at least 0.9, where 1 is the maximum;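 further: rising LDH signal means more cytotoxicity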)", "in_short": "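Readout is fluorescence from LDH-dependent resazurin conversion, sampled from culture medium after compound contact lasting 72 h. Each well holds one 0.25-0.35 mm human progenitor sphere kept at 37C, 5% CO2 with EGF and FGF.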"}, "[7]": {"assay": "CCTE_Deisenroth_5AR_NBTE_donor: CCTE's 5alpha-reductase NanoBRET Target Engagement Assay […], Deisenroth Lab (AID 2284319)", "conditions": "actives raise or lower the signal", "in_short": "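HEK293T cells transiently expressing SRD5A2-NanoLuc, exposed 5 h to chemicals (8 points, 10 nM - 29.9 uM), with testosterone tracer for the final 2 h. Donor luminescence at 460 nm read after Nano-Glo substrate plus extracellular NanoLuc inhibitor; bidirectional fit versus DMSO.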"}, "[8]": {"assay": "CCTE_Deisenroth_5AR_NBTE_acceptor: CCTE's 5alpha-reductase NanoBRET Target Engagement Assay - Autofluorescence Screen, Deisenroth Lab (AID 2284321);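 further: compound fluorescence in the acceptor channel under 460 nm excitation flags autofluorescence artifacts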", "conditions": "actives raise or lower the signal", "in_short": "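Autofluorescence check: ToxCast chemicals, nominal 100 uM, excitation 460 nm, n=3 runs. Acceptor fluorescence endpoint, bidirectional fit relative to DMSO. Parent assay in HEK293T, 5 h post-dose.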"}, "[9]": {"tested_on": "SRD5A2 (gene 6716)", "assay": "CCTE_Deisenroth_5AR_NBTE_ratio: CCTE's 5alpha-reductase NanoBRET Target Engagement Assay - Ratio, Deisenroth Lab (AID 2284322)", "conditions": "actives raise or lower the signal", "in_short": "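SRD5A2-NanoLuc HEK293T; cmpd 10 nM-29.9 uM, 3 h preinc + testosterone tracer 2 h; NanoBRET ratio 650/460; bidirectional fit vs DMSO.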"}, "[10]": {"assay": "CCTE_Mundy_HCI_iCellGluta_NOG_NeuriteLength: CCTE's Neurite Outgrowth Assay in iCellGluta cells for Neurite Length, Mundy Lab (AID 2284318; active means hit-call score of the fitted dose curve at least 0.9, where 1 is the maximum)", "in_short": "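Automated high-content imaging of betaIII-tubulin (Alexa Fluor-488) and Hoechst-stained cells gave neurite length, normalized to the DMSO baseline.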"}, "[11]": {"assay": "CCTE_Mundy_HCI_iCellGluta_NOG_NeuronCount: CCTE's Neurite Outgrowth Assay in iCellGluta cells for Neuron Count, Mundy Lab (AID 2284340; active means hit-call score of the fitted dose curve at least 0.9, where 1 is the maximum;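 further: cells fixed about 48 h after compound addition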)", "in_short": "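Neuron count read by automated high-content imaging of Hoechst 33342 and betaIII-tubulin/Alexa Fluor-488 labelling in human iPSC glutamatergic neurons. Activity fitted relative to DMSO.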"}, "[12]": {"assay": "CCTE_Mundy_HCI_iCellGluta_NOG_NeuriteCount: CCTE's Neurite Outgrowth Assay in iCellGluta cells for Neurite Count, Mundy Lab (AID 2284342; active means hit-call score of the fitted dose curve at least 0.9, where 1 is the maximum;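 further: chemical exposure about 48 hours starting 2 hours after plating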)"}},
  "note": "Inconclusive results are not listed. Active and inactive are the calls of the source. How the source made its calls, unless noted: active means hit-call score of the fitted dose curve at least 0.9, where 1 is the maximum; inactive means score below 0.9.",
  "data": [
    {"smiles": "CCCCCCCCC=CCCCCCCCC1=NCCN1CCO", "values": [
      {"measurement": "AC50", "setting": "[1]", "result": "66.2 µM (active)"}
    ]},
    {"smiles": "OCc1cccc(Oc2ccccc2)c1", "values": [
      {"measurement": "AC50", "setting": "[2]", "result": "27.4 µM (active)"}
    ]},
    {"smiles": "CC(C)CCCCCCCCCCCCCCC(=O)O", "values": [
      {"measurement": "AC50", "setting": "[1]", "result": "40.8 µM (active)"},
      {"measurement": "AC50", "setting": "[2]", "result": "5.3 µM (active)"}
    ]},
    {"smiles": "Nc1ccc2cc(S(=O)(=O)O)cc(O)c2c1N=Nc1ccccc1C(F)(F)F", "values": [
      {"measurement": "AC50", "setting": "[1]", "result": "100 µM (active)"}
    ]},
    {"smiles": "CCCCCCCCc1ccc(S(=O)(=O)O)cc1", "values": [
      {"measurement": "AC50", "setting": "[1]", "result": "100 µM (active)"}
    ]},
    {"smiles": "CCCCCCCCCCCCCC(=O)OCC(O)CO", "note": "(stereo not given)", "values": [
      {"measurement": "AC50", "setting": "[1]", "result": "100 µM (active)"}
    ]},
    {"smiles": "Oc1c(Cl)cc(Cl)c(Cl)c1Cc1c(O)c(Cl)cc(Cl)c1Cl", "values": [
      {"measurement": "AC50", "setting": "[3]", "result": "0.204 µM (active)"},
      {"measurement": "AC50", "setting": "[4]", "result": "0.147 µM (active)"},
      {"measurement": "AC50", "setting": "[5]", "result": "2.11 µM (active)"},
      {"measurement": "outcome", "setting": "[6]", "result": "inactive"}
    ]},
    {"smiles": "CC(CN=Cc1ccccc1O)N=Cc1ccccc1O", "note": "(stereo not given)", "values": [
      {"measurement": "outcome", "setting": "[7]", "result": "inactive"},
      {"measurement": "outcome", "setting": "[8]", "result": "inactive"},
      {"measurement": "outcome", "setting": "[9]", "result": "inactive"}
    ]},
    {"smiles": "C=CC(=O)OCCCC", "values": [
      {"measurement": "outcome", "setting": "[7]", "result": "inactive"},
      {"measurement": "outcome", "setting": "[8]", "result": "inactive"},
      {"measurement": "outcome", "setting": "[9]", "result": "inactive"}
    ]},
    {"smiles": "CCCCCCCCCCCCCCN(CCO)CCO", "values": [
      {"measurement": "AC50", "setting": "[1]", "result": "38.6 µM (active)"},
      {"measurement": "AC50", "setting": "[7]", "result": "62.3 µM (active)"},
      {"measurement": "AC50", "setting": "[8]", "result": "50 µM (active)"},
      {"measurement": "AC50", "setting": "[9]", "result": "77.7 µM (active)"}
    ]},
    {"smiles": "Cc1ccc(S(=O)(=O)Oc2ccc(N=Nc3ccc(-c4ccc(N=Nc5c(O)ccc6cc(S(=O)(=O)O)cc(S(=O)(=O)O)c56)c(C)c4)cc3C)cc2)cc1", "values": [
      {"measurement": "AC50", "setting": "[1]", "result": "44.4 µM (active)"},
      {"measurement": "outcome", "setting": "[7]", "result": "inactive"},
      {"measurement": "outcome", "setting": "[8]", "result": "inactive"},
      {"measurement": "AC50", "setting": "[9]", "result": "11.9 µM (active)"},
      {"measurement": "AC50", "setting": "[2]", "result": "3.93 µM (active)"}
    ]},
    {"smiles": "Nc1ccc(N)c2c1C(=O)c1ccccc1C2=O", "values": [
      {"measurement": "outcome", "setting": "[1]", "result": "inactive"},
      {"measurement": "outcome", "setting": "[7]", "result": "inactive"},
      {"measurement": "AC50", "setting": "[8]", "result": "7.65 µM (active)"},
      {"measurement": "AC50", "setting": "[9]", "result": "2.08 µM (active)"}
    ]},
    {"smiles": "CCCCCCCC(=O)OCC(O)CO", "note": "(stereo not given)", "values": [
      {"measurement": "outcome", "setting": "[7]", "result": "inactive"},
      {"measurement": "outcome", "setting": "[8]", "result": "inactive"},
      {"measurement": "outcome", "setting": "[9]", "result": "inactive"}
    ]},
    {"smiles": "O=C(CC(=O)c1ccccc1)c1ccccc1", "values": [
      {"measurement": "AC50", "setting": "[2]", "result": "8.66 µM (active)"}
    ]},
    {"smiles": "CN(C)CCOC(C)(c1ccccc1)c1ccccn1", "note": "(stereo not given)", "values": [
      {"measurement": "outcome", "setting": "[3]", "result": "inactive"},
      {"measurement": "outcome", "setting": "[4]", "result": "inactive"},
      {"measurement": "outcome", "setting": "[10]", "result": "inactive"},
      {"measurement": "outcome", "setting": "[6]", "result": "inactive"},
      {"measurement": "outcome", "setting": "[11]", "result": "inactive"},
      {"measurement": "outcome", "setting": "[12]", "result": "inactive"}
    ]}
  ]
}
